From PubChem BioAssay (NCI) come the findings set out here.

Test systems include HCT-15 colon; HT29 colon; SNB-75 CNS; SNB-19 CNS; U251 CNS; PC-3 prostate; SK-MEL-5 melanoma; UACC-62 melanoma; LOX IMVI melanoma; SK-MEL-28 melanoma; SK-MEL-2 melanoma; EKVX NSCLC; SN12C renal; UO-31 renal; TK-10 renal; ACHN renal; CAKI-1 renal; A498 renal; MOLT-4 leukemia; CCRF-CEM leukemia.
What all share (test): NCI-60 one-dose screen, 48 h (100 = growth as untreated, 0 = no growth, -100 = all killed)
Conditions in all cases: 10 µM unless noted

This is part of a sample that, as a whole, favours compounds with a hit. Of some 83,000 tested, about 20% had one in any assay.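 48-hour exposure, single concentration, 96-well plates; percent growth endpoint where 0 means no net growth. Active: below 10.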 Activity calls are given as the source filed them.

In the case of `C=CCOc1ccc(/C=C2\SC(=S)N(CCc3ccc(O)cc3)C2=O)cc1`, the growth with HCT-15 colon was 82.9% (inactive); in the test on HT29 colon, 88.4% (inactive); with SNB-75 CNS, 82% (inactive); in the test with SNB-19 CNS it was 93.3% (inactive); in the test with U251 CNS it was 86% (inactive); with PC-3 prostate, 90.4% (inactive). Besides, the growth with SK-MEL-5 melanoma is 94.4% (inactive); in the test on UACC-62 melanoma it was 73.8% (inactive); in the test with LOX IMVI melanoma it was -71.2% (active); with SK-MEL-28 melanoma, 110% (inactive); in the test with SK-MEL-2 melanoma, 106% (inactive); with EKVX NSCLC, 91.4% (inactive). In addition, the growth in the test with SN12C renal was 84.4% (inactive); in the test with UO-31 renal, 61.3% (inactive); in the test with TK-10 renal, 106% (inactive); with ACHN renal, 94% (inactive); with CAKI-1 renal, 71.2% (inactive); in the test with A498 renal it was 65.6% (inactive). In the test with MOLT-4 leukemia, the growth was 40.4% (inactive).
For `Clc1ccc2c(c1)N(c1ncnc3ccc(-c4cnc5[nH]ccc5c4)cc13)CC2`, the growth in the test on HCT-15 colon was 14.4% (inactive); with HT29 colon it was 3.75% (active); in the test on SNB-75 CNS, 3.69% (active); with SNB-19 CNS, 38.3% (inactive); with U251 CNS, 41.3% (inactive); in the test with PC-3 prostate, 28.2% (inactive). The growth was 32.7% (inactive) with SK-MEL-5 melanoma; 29.3% (inactive) in the test on UACC-62 melanoma; 13.4% (inactive) in the test with LOX IMVI melanoma; 36% (inactive) with SK-MEL-28 melanoma; 28.3% (inactive) in the test with SK-MEL-2 melanoma; 26.6% (inactive) with EKVX NSCLC. Besides, the growth is 26.7% (inactive) in the test on SN12C renal; 21% (inactive) in the test with UO-31 renal; 26.2% (inactive) in the test on TK-10 renal; 28.4% (inactive) with ACHN renal; 8.49% (active) with A498 renal; 21.1% (inactive) in the test with CCRF-CEM leukemia. In the test on MOLT-4 leukemia, the growth was -6.69% (active).
As to `CC/C=C\C/C=C\C[C@H](O)C/C=C1/C(=O)C=C[C@@H]1C/C=C\CCCC(=O)OC`, the growth is -25.8% (active) in the test with HCT-15 colon; -25.4% (active) in the test with HT29 colon; 53.3% (inactive) in the test with SNB-75 CNS; 20.2% (inactive) in the test on SNB-19 CNS; -73.3% (active) in the test on U251 CNS; -36.6% (active) with PC-3 prostate. Further, the growth with SK-MEL-5 melanoma was -94.9% (active); with UACC-62 melanoma, -56% (active); with LOX IMVI melanoma, -80.5% (active); with SK-MEL-28 melanoma it was -38% (active); in the test with SK-MEL-2 melanoma, -16.9% (active); in the test with EKVX NSCLC it was 24.8% (inactive). Further, the growth is -29.2% (active) in the test with SN12C renal; 5.09% (active) in the test with TK-10 renal; -1.75% (active) in the test on CAKI-1 renal; 21.9% (inactive) with A498 renal; -11.7% (active) in the test on CCRF-CEM leukemia; -10.5% (active) with MOLT-4 leukemia.
Regarding `O=C(CCN1CCOCC1)Nc1cccc(-n2cc(-c3ccncc3)c(-c3ccc(Cl)c(O)c3)n2)c1`, the growth was 28.5% (inactive) in the test with HCT-15 colon; -7.51% (active) in the test on HT29 colon; -1.7% (active) with SNB-75 CNS; 48.8% (inactive) in the test with SNB-19 CNS; 27.7% (inactive) in the test with U251 CNS; 11.4% (inactive) in the test on PC-3 prostate. In addition, the growth was 20.3% (inactive) with SK-MEL-5 melanoma; 43.1% (inactive) in the test on UACC-62 melanoma; 23.1% (inactive) in the test on LOX IMVI melanoma; 14.8% (inactive) with SK-MEL-2 melanoma; 55.7% (inactive) with EKVX NSCLC; 42.8% (inactive) with SN12C renal. Further, the growth with UO-31 renal is 41.9% (inactive); in the test on TK-10 renal it was 54.5% (inactive); in the test with ACHN renal it was 34.2% (inactive); in the test on CAKI-1 renal it was 38.6% (inactive); in the test on A498 renal, 10.9% (inactive); in the test with CCRF-CEM leukemia, 17.7% (inactive). In the test on MOLT-4 leukemia, the growth is 28.6% (inactive).
For the molecule `O=C1OCC2=C1C(c1cccc(C(F)(F)F)c1)c1cc3c(cc1N2CCO)OCCO3` (stereo unspecified), the growth with HCT-15 colon was 14.1% (inactive); with HT29 colon it was 3.94% (active); with SNB-75 CNS, 42.4% (inactive); in the test on SNB-19 CNS it was 23.4% (inactive); in the test on U251 CNS, 14.7% (inactive); with PC-3 prostate it was 26.2% (inactive). Also, the growth in the test with SK-MEL-5 melanoma was 22.9% (inactive); in the test on UACC-62 melanoma, 39.9% (inactive); in the test with LOX IMVI melanoma, 37.4% (inactive); in the test on SK-MEL-28 melanoma, 50% (inactive); with SK-MEL-2 melanoma it was 26.1% (inactive); in the test with EKVX NSCLC, 49.1% (inactive). For the same molecule, the growth was 46% (inactive) with SN12C renal; 54.4% (inactive) with TK-10 renal; 33.7% (inactive) in the test with ACHN renal; 30.5% (inactive) in the test with CAKI-1 renal; 16% (inactive) in the test on A498 renal; 9.36% (active) in the test with CCRF-CEM leukemia. Moreover, in the test with MOLT-4 leukemia, the growth was 16.8% (inactive).
`N#CC1=C(N)Oc2c(sc3c(Br)cccc23)C1c1ccccn1` (stereo unspecified): the growth in the test with HCT-15 colon was 28.5% (inactive); with HT29 colon it was 10.6% (inactive); in the test on SNB-75 CNS, 61.2% (inactive); in the test on SNB-19 CNS, 48.4% (inactive); in the test with U251 CNS, 36.5% (inactive); with PC-3 prostate it was 40.6% (inactive). Besides, the growth is 40.8% (inactive) in the test on SK-MEL-5 melanoma; 18.3% (inactive) with UACC-62 melanoma; 38.7% (inactive) in the test on LOX IMVI melanoma; 2.4% (active) in the test on SK-MEL-2 melanoma; 53.4% (inactive) in the test on EKVX NSCLC; 43.9% (inactive) in the test on SN12C renal. Moreover, the growth with UO-31 renal was 46.7% (inactive); in the test on TK-10 renal it was 64.6% (inactive); with ACHN renal it was 47.3% (inactive); in the test with CAKI-1 renal, 87.4% (inactive); with A498 renal it was 37.9% (inactive); in the test with CCRF-CEM leukemia it was 22.1% (inactive).
In the case of `N#Cc1c(-c2cccc(F)c2)cc(-c2cccnc2)[nH]c1=O`, the growth is 104% (inactive) in the test on HCT-15 colon; 104% (inactive) in the test on HT29 colon; 97.1% (inactive) with SNB-75 CNS; 99.9% (inactive) in the test with SNB-19 CNS; 101% (inactive) in the test with U251 CNS; 101% (inactive) in the test with PC-3 prostate. Besides, the growth is 104% (inactive) with SK-MEL-5 melanoma; 97.5% (inactive) with UACC-62 melanoma; 98.8% (inactive) in the test on LOX IMVI melanoma; 104% (inactive) with SK-MEL-28 melanoma; 110% (inactive) with SK-MEL-2 melanoma; 106% (inactive) in the test with EKVX NSCLC. The growth in the test on SN12C renal is 96.4% (inactive); in the test with TK-10 renal, 106% (inactive); with ACHN renal it was 101% (inactive); with CAKI-1 renal, 95.9% (inactive); with A498 renal, 116% (inactive); in the test with CCRF-CEM leukemia, 104% (inactive). For the same molecule, the growth in the test with MOLT-4 leukemia is 99.7% (inactive).
